An excerpt weighted towards active compounds, which were near 4.1% of everything screened.
AmpC inh no detg: inhibitors of E. coli AmpC beta-lactamase without detergent | P00811 | AmpC nitrocefin hydrolysis, absorbance 480 nm, 0.0001% Triton | Potency, µM (highest dose often 57.1 µM), inactives show at the highest dose activity change, negative = inhibition, actives largely listed as inhibitors | actives 0.52% (n = 330,000) | AID 485341;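 also: plate controls were no compound for no effect and no enzyme for full effect; nearly all actives have a fitted effect of over 20% in size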
Target sequence (P00811 whole entry, looked up): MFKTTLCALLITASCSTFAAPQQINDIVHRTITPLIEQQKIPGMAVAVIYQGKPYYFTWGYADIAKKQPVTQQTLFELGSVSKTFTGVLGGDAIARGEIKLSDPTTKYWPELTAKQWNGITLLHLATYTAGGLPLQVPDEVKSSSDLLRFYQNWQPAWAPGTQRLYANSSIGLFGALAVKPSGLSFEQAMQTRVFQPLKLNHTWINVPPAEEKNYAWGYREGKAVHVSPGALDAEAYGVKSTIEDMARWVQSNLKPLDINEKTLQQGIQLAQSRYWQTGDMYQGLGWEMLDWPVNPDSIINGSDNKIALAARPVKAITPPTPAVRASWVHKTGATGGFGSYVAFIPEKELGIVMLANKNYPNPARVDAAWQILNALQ
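20 mM phosphate pH 7.0 + 0.01% (detergent screen) or 0.0001% Triton X-100; 5.3 nM AmpC reagent; cpd preinc 15 min RT; nitrocefin (800 uM stock) to start; A480 q20 s × 4 min; Activity was normalised to no-enzyme and no-compound control wells.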
FMDV inh: blocks foot and mouth disease virus. FMDV antiviral cell-based qHTS. Potency, µM (series often up to 57.9 µM), without a hit: top-dose activity change, negative = inhibition, usual class: inhibitors. actives 1.2% (n = 410,000); calls by dose curve; tested in HEK293T cells; also: read-out not given here; nearly all actives have a fitted effect of over 45% in size
AMA1-RON2 inh: AMA1-RON2 (P. falciparum) interaction inhibition | AlphaScreen AMA1-biotinylated RON2 peptide binding | Potency, µM (top dose mostly 58.2 µM), without a hit: at the highest dose activity change, negative = inhibition, most hits filed as inhibitors | actives 0.2% (n = 360,000);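 also: 0% = vehicle wells and -100% = peptide control; nearly all actives have a fitted effect of over 45% in size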
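AMA1 (3D7) with his tag at 25 nM final met compounds first, then biotinylated RON2 peptide at 25 nM; detection used donor plus acceptor beads, 10 µg/mL apiece, read by AlphaScreen after 30 min at room temperature.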
AmpC detergent: blocks E. coli AmpC beta-lactamase in detergent assay | AmpC hydrolysis of nitrocefin, absorbance 480 nm, 0.01% Triton | Potency, µM (doses to about 114 µM), inactives show at the top dose activity change, negative = inhibition, most hits filed as inhibitors | actives 0.041% (n = 370,000);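 also: 0% = no-compound wells and -100% = no-enzyme wells; nearly all actives have a fitted effect of over 25% in size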
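AmpC (5.3 nM in the dispensed reagent) in 20 mM phosphate pH 7.0 with 0.01% (detergent screen) or 0.0001% Triton X-100 was preincubated with compounds for 15 min at room temperature. Nitrocefin was then added from an 800 uM solution, and hydrolysis was followed at 480 nm.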
Sm TGR block: blocks Schistosoma mansoni thioredoxin glutathione reductase. Q962Y6. purified TGR, DTNB reduction, TNB absorbance 405 nm. Potency, µM (titrated, usually from 114 µM), for the others: at the top dose activity change, negative = inhibition, usual class: inhibitors. actives 3% (n = 360,000). AID 485364; also: nearly all actives have a fitted effect of over 60% in size
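TGR 20 nM + NADPH 100 uM (dispensed conc.), cpd preinc 15 min RT; start with NADPH (500 uM addition) then DTNB (15 mM addition). Kinetic TNB absorbance, 405 nm filter. Four-parameter Hill fit across titration.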
* hit, by the source's call; ? = inconclusive; nt = no result shown; [ ] = dose if it differs, or a comment. Unless noted, calls follow the shape of the dose curve; as a rule, active = well fitted curve in the direction sought with a large enough effect; inconclusive = small, poorly fitted or top-dose-only effect, or another doubt; inactive = no such curve, though single readings can be large; an effect the other way counts as inactive or inconclusive. Unless noted, % is scaled to controls: 0 for no effect and ±100 for the full control effect; potency is read from the fitted curve at half-maximal effect.

SMILES	AmpC inh no detg	FMDV inh	AMA1-RON2 inh	AmpC detergent	Sm TGR block
COc1cc(CN2CCOc3ccc(CN4CCC(O)(c5cccnc5)CC4)cc3C2)cc(OC)c1	nt	5%	nt	nt	nt
O=C(NCc1ccco1)/C(=C/c1ccccc1)NC(=O)c1ccco1	-5%	-21%	-16%	5%	4%
Cc1ccc(NP(=O)(c2ccccc2)c2nc3ccccc3s2)cc1 (centres undefined)	-38%	116%	-15%	5%	16µM*
CCC1(C)NC(C(=O)O)Cc2c1[nH]c1ccccc21 (centres undefined)	-16%	0%	-4%	-12%	35µM*
COc1cc2cc(CCCOC(=O)c3ccc4c(c3)OCO4)oc(=O)c2cc1OC	108%	-6%	-7%	1%	50µM*
Cc1ccc2nc(N3CCN(c4ccccc4)CC3)c(C=O)c(=O)n2c1	-11%	3%	-16%	-2%	45µM*
COCCn1c(C)cc(C(=O)COC(=O)c2cccnc2SC)c1C	37%	-64%	-15%	nt	nt
CC1(C)CC(=O)C2=C(C1)OC(N)=C(C#N)C21CCN(Cc2ccccc2)CC1	-19%	-13%	7%	?	14µM*
NC(=O)CSc1ncnc2c1nnn2Cc1ccc(F)cc1	58%	35µM*	11%	?	-7%
FC(F)(F)c1cccc(NC(=S)N(CCCN2CCCC2)Cc2cccn2Cc2ccc(Cl)cc2)c1	38%	28µM*	-10%	6%	15%
O=C1C=C(N(CCO)Cc2ccccc2)c2ccccc2C1=O	-44%	14µM*	-1%	-7%	?
COc1cc(SC)ccc1C(=O)Nc1ccc(Cl)cn1	-7%	10µM*	5%	5%	11%
O=C(NC1CCCCC1)C(c1ccncc1)N(Cc1ccc2c(c1)OCO2)C(=O)C(F)(F)F (centres undefined)	-18%	14%	44%	?	45µM*
CC1CCCN(c2ncnc3c2cnn3-c2ccccc2)C1 (centres undefined)	17%	-11%	10%	-4%	-2%
COCCCn1c(N)c(C(=O)Nc2ccccc2)c2nc3ccccc3nc21	120%	24%	36%	0%	14%
Cc1ccc(/C=C2\C(=O)Nc3ccccc32)o1	-22%	32%	-12%	-21%	25µM*
CCOc1ccc(NC(=O)CN2CCN(CC(=O)c3ccc(OCC)cc3)CC2)cc1	124%	1%	-11%	-5%	22µM*
COc1cc(/C=N/Nc2ccccc2)ccc1O	-26%	9%	3%	3%	40µM*
C=C1C(=O)[C@@]23[C@H](O)C[C@@H]4C(C)(C)CC[C@H](O)[C@]4(C)[C@@H]2C[C@H](O)[C@@H]1[C@H]3O	-17%	?	-3%	?	10µM*
Cc1nc(NS(=O)(=O)c2ccccc2)sc1NC(=O)OCCN(C)C	-19%	-6%	8%	2%	32µM*
O=C(NCC1CCN(Cc2ccccc2Cl)CC1)c1cc2ccc3cccnc3c2[nH]1	nt	-8%	nt	14%	2%
NS(=O)(=O)c1ccc(N/N=C/c2ccc(O)c(O)c2O)c([N+](=O)[O-])c1	7.1µM*	8%	?	-13%	?
CCOc1ccc2[nH]c(=O)c(C(c3nnnn3Cc3ccco3)N3CCN(C)CC3)cc2c1 (centres undefined)	-2%	-4%	-4%	-2%	?
OC1(c2cccnc2)CCN(Cc2ccc3c(c2)CN(Cc2cc(F)ccc2F)CCO3)CC1	nt	-18%	nt	nt	nt
CCCSc1nnc(NC(=O)Nc2ccc(F)cc2)s1	-23%	-25%	-1%	-1%	89µM*
SMILES	AmpC inh no detg	FMDV inh	AMA1-RON2 inh	AmpC detergent	Sm TGR block
NS(=O)(=O)c1ccc(NC(=S)NCc2ccccc2)cc1	-15%	6%	-3%	?	-23%
Cc1cccc(-c2noc(CN(C(C)C)S(=O)(=O)c3ccc(Br)cc3)n2)c1	nt	-15%	nt	-2%	9%
Cc1ccnc(NS(=O)(=O)c2ccc(NC(=O)c3ccc(S(=O)(=O)N4CC(C)OC(C)C4)cc3)cc2)n1 (centres undefined)	32µM*	7%	-6%[11.6 µM]	-3%	-23%
Cc1ccc(N=Nc2ccc(N)cc2C)c(S(N)(=O)=O)c1	-44%	49%	-7%	-1%	-23%
Cc1ccc(NC(=O)Cn2c(=O)n(CCCCCC(=O)NCc3ccc(F)cc3)c(=O)c3sccc32)cc1C	nt	-19%	nt	2%	-4%
c1ccc(-c2nnc(CN3CCCCC3)o2)cc1	2%	55%	-6%	-2%	17%
CCC(CC)C(=O)Nc1cc(-c2cn3cccnc3n2)ccc1OC	nt	-7%	nt	-2%	33%
O=C(Nc1ccc(C(F)(F)F)cc1)C1CCCN(S(=O)(=O)c2cccc3cccnc23)C1 (centres undefined)	nt	?	nt	9%	18%

Assay outcomes (PubChem)
